A selection: hits, their analogues and other compounds. The true share with any hit is near 8%.
KB-3-1 tox: kills parental KB-3-1 adenocarcinoma cells; hit rate 1.4% among 400,000; KB-3-1 viability, CellTiter-Glo ATP luminescence, 72 h; Potency, µM (titrated, usually from 46.1 µM), hits mostly cytotoxic; further: on the % scale 0 is the no-effect control and ±100 the full control effect; nearly all actives have a fitted effect of over 60% in size
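Here the drug-naive KB-3-1 line serves as comparator for MDR sub-line selectivity; cells received compound titrations, 72 h at 37 °C, then CellTiter-Glo readout.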
SW480 rereplic: inducers of DNA re-replication in SW480 colon cancer cells; AID 624297; SW480 DNA re-replication, Hoechst DNA content imaging, 48 h; hit rate 1.8% among 340,000; Potency, µM (top dose mostly 46.1 µM), for the others: top-dose re-replication activation, hits mostly activators; further: % of control where 0% means no effect; nearly all actives have a fitted effect of over 55% in size
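Cells (250 per well) received 23 nL compound or DMSO by pin tool and were kept 48 hr at 37 C, 5% CO2. Nuclei were then stained with Hoechst for 40 min and scanned for DNA content.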
MCF10A rereplic: induces DNA re-replication in MCF 10a normal breast cells. MCF 10A DNA re-replication, Hoechst nuclear intensity, 48 h. Potency, µM (highest dose often 46.1 µM), for the others: at the highest dose activity, positive = re-replication, usual class: activators. hit rate 2.9% among 350,000. AID 624296; further: % of control where 0% means no effect; nearly all actives have a fitted effect of over 50% in size
HT1080-NT tox: kills 2HG-producing HT-1080-NT fibrosarcoma cells; HT-1080-NT fibrosarcoma viability, CellTiter-Glo ATP luminescence, 48 h; Potency, µM (series often up to 46.1 µM), for the others: top-dose activity, negative = less viability, most hits filed as cytotoxic; hit rate 1.6% among 360,000; AID 686970;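 further: NT is the 2HG producing partner of a matched IDH1 knockdown line; 0% = DMSO-treated cells and -100% = media-only wells without cells; nearly all actives have a fitted effect of over 55% in size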
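Viability by CellTiter-Glo luminescence after 48 h compound exposure at 37C of HT-1080-NT cells (750/well, RPMI, 5% FBS). % activity scaled between DMSO wells and medium-only wells, then curve-fitted and categorized by curve class.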
HT1080 IDH1KD tx: kills HT-1080 cells with IDH1 knockdown; HT-1080 IDH1 knockdown viability, ATP luminescence, 48 h; Potency, µM (series often up to 46.1 µM), for inactives: at the top dose activity, negative = toxicity, most hits filed as cytotoxic; hit rate 2% among 360,000; AID 686971;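 further: 0% = DMSO wells and -100% = cell-free medium wells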
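IDH1KD HT-1080 cells, 750/well, RPMI + 5% FBS; compound pinned after 2 h settling; 48 h, 37 °C; CellTiter-Glo luminescence; % activity normalised to DMSO and no-cell wells; curves fitted, classed by r2 and efficacy.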
KB-V1 MDR tox: kills drug-selected multidrug resistant KB-V1 cells; KB-V1 MDR cells viability, CellTiter-Glo, 72 h; Potency, µM (doses to about 46.1 µM), most hits filed as cytotoxic; hit rate 3.4% among 400,000; further: on the % scale 0 is the no-effect control and ±100 the full control effect; nearly all actives have a fitted effect of over 60% in size
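Cytotoxicity via CellTiter-Glo luminescence after 72 h compound exposure at 37 degrees C. Cells: drug-selected KB-V1 line, DMEM phenol-red free plus 10% FBS. Compounds tested at multiple concentrations; normalized data fitted to concentration-effect curves.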
Numbers without * were called inactive; i = inactive; ? = inconclusive; / = not tested or not shown. The call rests on the fitted dose curve; in most records, active means well fitted curve in the direction sought with a large enough effect; inconclusive means small, poorly fitted or top-dose-only effect, or another doubt; inactive means no such curve, though single readings can be large; an effect the other way counts as inactive or inconclusive. Potency means the concentration at half of the fitted maximal effect.

SMILES | KB-3-1 tox | SW480 rereplic | MCF10A rereplic | HT1080-NT tox | HT1080 IDH1KD tx | KB-V1 MDR tox
COc1ccc(CNC(=O)Cc2c(C)c3ccc(O)cc3oc2=O)cc1 | i | / | / | / | / | i
CCOc1ccc2nc(N3CCCC(C(=O)Nc4ccc(OC)cc4)C3)sc2c1 (stereo not drawn) | ? | / | / | / | / | i
O=S(=O)(c1ccc(Cl)cc1)N1CCCC1c1nc2ccccc2s1 (stereo not drawn) | ? | 0.6% | 20.4% | 2.7% | -17.0% | i
O=C(NCc1ccccc1)C1Cc2c(-c3ccc(Cl)cc3)ccnc2O1 (stereo not drawn) | 5.8µM* | / | / | ? | 0.731µM* | 1.46µM*
COc1ccc2nc(C)cc(SCC(=O)N/N=C/c3c(OC)ccc4ccccc34)c2c1 | ? | -6.1% | -8.3% | 9.5% | 16.4% | i
CCNC(=O)C1(C)CCCN(Cc2csc(-c3ccc(Cl)cc3)n2)C1 (stereo not drawn) | ? | / | / | 0.461µM* | ? | i
CC1CN(c2nc3ccccc3nc2SCC(=O)Nc2cccc(C(F)(F)F)c2)CC(C)O1 (stereo not drawn) | 23.1µM* | 5.9% | ? | ? | -17.3% | i
CCCCc1ccc(NC(=O)c2cc(-c3ccc(C)c(F)c3)on2)cc1 | i | / | / | / | / | i
CCN(CC)CC(=O)Nc1ccc2c(c1)N(C(=O)CN(CC)CC)c1ccccc1CC2 | i | ? | -16.8% | ? | ? | ?
CCOc1ccc(CCNC(=O)Cn2nnc(-c3ccccc3Cl)n2)cc1OCC | i | / | / | / | / | i
Nc1c(S(=O)(=O)c2ccccc2)c2nc3ccccc3nc2n1CCN1CCOCC1 | i | ? | -43.0% | -5.1% | 6.9% | i
O=C(NCc1ccco1)/C(=C\c1ccco1)NC(=O)c1ccccc1Cl | i | 11.6µM* | -10.6% | -1.0% | 20.1% | i
O=C(CS(=O)(=O)c1ccccc1)Nc1ccc(Br)cn1 | i | -0.8% | 2.3% | -5.4% | -3.2% | 16.4µM*
CC(=O)Nc1ccc(Nc2cc(C)nc3c(-c4ccccc4)c(C)nn23)cc1 | i | -7.5% | -6.8% | -8.3% | -21.9% | i
O=C(CC(=O)c1ccccc1)CS(=O)(=O)c1ccccc1 | i | 4.6% | ? | 4.1% | -18.4% | 11.6µM*
Cc1ccc2nc(N(CCCN(C)C)C(=O)CCc3ccccc3)sc2c1 | i | ? | 11.9% | 14.6µM* | 16.4µM* | i
CC(CC(=O)Nc1cccnc1)c1ccccc1 (stereo not drawn) | i | 11.6% | 11.6µM* | 4.4% | 0.5% | i
CCOC(=O)c1[nH]c(C)c(C(=O)Nc2ccc(C)cc2C)c1C | 2.59µM* | 10.3µM* | 13µM* | ? | 11.6µM* | 3.66µM*
O=C(c1ccc(Cl)c(S(=O)(=O)N2CCOCC2)c1)N1CCN(c2ccccn2)CC1 | i | 0.7% | 1.7% | 8.3% | 7.5% | i
CCCN1C(=O)c2ccccc2NC1c1cc(OC)c(OC)c(OC)c1 (stereo not drawn) | i | 0.5% | 3.6% | 3.5% | 1.4% | i
CCOC(=O)N1CCC(N(C(=O)Nc2ccccc2)C(C)CC)CC1 (stereo not drawn) | i | -2.5% | 0.9% | -0.1% | 2.5% | 14.6µM*
CCCCSc1nc(N)c(C#N)c(-c2cccs2)c1C#N | ? | 4.4% | ? | ? | ? | ?
Cc1cccc(CNC(=O)CS(=O)(=O)c2cccc3nsnc23)c1 | i | / | / | / | / | i
Cc1ccc(CNC(=O)CCc2nnc3n(C)c(=O)c4sccc4n23)cc1 | i | / | / | / | / | i
CCN1CCN(c2nc(Nc3ccc(C)c(C)c3)nc(N)c2[N+](=O)[O-])CC1 | ? | 1.1% | 2.5% | ? | ? | ?
SMILES | KB-3-1 tox | SW480 rereplic | MCF10A rereplic | HT1080-NT tox | HT1080 IDH1KD tx | KB-V1 MDR tox
COc1ccc(/C=C2\CN(Cc3ccccc3)C/C(=C\c3ccc(OC)cc3)C2=O)cc1 | ? | / | 8.2µM* | ? | 23.1µM* | ?
Cc1ncsc1C(=O)N1N=C2/C(=C/c3ccccc3)CCCC2C1c1ccccc1 (stereo not drawn) | ? | ? | 18.1% | 0.0% | -16.0% | 20.6µM*
Nc1ccccc1-c1nc2ccccc2s1 | i | ? | 16.4µM* | -17.2% | -14.4% | i
CCN(CC)CCCNC(=O)c1ccc(Cn2c(SCc3ccccc3)nc3cccnc32)cc1 | i | / | / | / | / | i
CCCOc1ccc(F)cc1-c1cc(C(=O)Nc2ccc(C)c(NS(C)(=O)=O)c2)[nH]n1 | ? | / | / | ? | ? | 23.1µM*
O=C1CCC2=C1C1(CCCC1)N=C(Nc1nc3ccccc3o1)N2 | i | / | / | / | / | i
Cc1cc(S(=O)(=O)N2CCOCC2)ccc1OCC(=O)NCCCn1ccnc1 | i | ? | -0.2% | -1.3% | 0.0% | ?
COc1ccc(C(=O)N2CCc3cc(OC)c(OC)cc3C2c2ccc(OC)c(OC)c2)cc1OC (stereo not drawn) | i | 4.3% | -17.6% | -23.1% | -21.5% | i
O=C(CN1CCN(c2ccccc2)CC1)N1CCN(c2ccccc2)CC1 | i | -0.1% | -3.6% | -2.4% | 1.1% | 20.6µM*
CCOc1ccc(CCNC(=O)c2cc3sccc3n2C)cc1OCC | i | 6.1% | 10.3% | 0.5% | -1.6% | 8.2µM*
CCOC(=O)CNC(=O)C1CCCCC1 | i | / | / | / | / | ?
CCC1CCCCN1C(=O)Cn1c(=O)n(CC2CCC(C(=O)NC)CC2)c(=O)c2sccc21 (stereo not drawn) | i | / | / | / | / | i
COc1ccc(-c2oc(=O)c3cc(OC)c(OC)cc3c2/C=C/c2ccc(OC(C)=O)cc2)cc1 | i | ? | ? | -22.3% | ? | i
Cc1ccc(-c2[nH]n3c(=O)c4c(nc3c2C)CCCC4)cc1 | i | -32.8% | 1.8% | 4.3% | -1.5% | i
Cc1ccc(NC(=O)C2(C)CCN2C(=O)Cc2ccc(C(C)(C)C)cc2)cc1C (stereo not drawn) | i | / | / | 18.4µM* | ? | i
CN(C)CCCNc1c2ccccc2nc2ccccc12 | 1.64µM* | ? | ? | 4.11µM* | 5.17µM* | 11.6µM*
CCOC(=O)c1c(C)c(-c2ccccc2)n(CC(=O)NC2CCCCCC2)c1C | i | / | / | / | / | i
NC(=O)C1CCN(c2ncc(-c3ccc4c(c3)OCCO4)s2)CC1 | i | / | / | / | / | i
CC(CCc1ccccc1)NC(=O)c1cc2sccc2n1C (stereo not drawn) | i | ? | 14.6µM* | -3.2% | -1.1% | ?
O=C(NCc1cccnc1)Nc1ccc(Br)cc1 | i | 0.3% | -0.7% | 12.8% | 17.8% | i
CCCn1c(SCc2nc(-c3ccc(OC)cc3OC)no2)nnc1-c1ccc(Cl)cc1 | i | / | / | / | / | i
FC(F)(F)c1cc(-c2cccs2)nc2cc(-c3ccccc3)nn12 | i | ? | 16.4µM* | -0.6% | 4.6% | i

From PubChem
